PubChem BioAssay AID602428 (Sanford-Burnham Center for Chemical Genomics, 2012)
Screen size: about 2,500 compounds; about 980 (39%) were called active. A selection follows. Values without a mark were called inactive.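 How the source made its calls: active means mean inhibition at 5 µM reaching about 45% (limit read from the data); inactive means the rest.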

Assay: Gli-SUFU pathway antagonists, confirmation, single concentration, luciferase luminescence, Sufu-KO-LIGHT cells (AID 602428);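 further: plate controls were DMSO-treated cells for no effect and wells lacking cells for full effect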
Conditions: Gli luciferase reporter, at 5 µM, stronger effect = higher value

| SMILES | inhibition |
| --- | --- |
| COc1cc(C(=O)OC2CCOC2=O)c([N+](=O)[O-])cc1OC (stereo unspecified) | 7.05% |
| O=C(Nc1cccc(S(=O)(=O)Nc2ccc(Cl)cc2)c1)c1ccc2c(c1)OCCO2 | 37.7% |
| CCCOc1ccc(Cc2c(Cl)nc(SC)nc2NC)cc1 | 60.5% (active) |
| CN1C(CC(=O)Nc2ccc(Br)cc2)c2ccccc2CC1(C)C (stereo unspecified) | 11.3% |
| NS(=O)(=O)c1ccc(CCNC(=O)CCCn2c(SCC(=O)N3CCCC3)nc3ccsc3c2=O)cc1 | 8.32% |
| CCn1c(SCc2ccccc2)nc2cc(OC)c(OC)cc2c1=O | 25.4% |
| Cc1ccc(O)c(NC(=O)COc2cc(C)ccc2C)c1 | 76.8% (active) |
| Cc1ccc(C)c(S(=O)(=O)N2CCN(c3ncnc4sccc34)CC2)c1 | 54% (active) |
| Cc1cc(NC(=O)c2cccc(N3C(=O)CCC3=O)c2)no1 | 20.1% |
| COc1ccc2c(C)cc3nnnn3c2c1 | 17.3% |
| CN(c1ccc2nc3ccccc3c(=O)n2n1)C1CCCCC1 | 79.3% (active) |
| N#Cc1ccc(C(=O)Nc2nc(-c3cccs3)c(C(=O)C(F)(F)F)s2)cc1 | 66% (active) |
| CCOc1ccc(-n2c(O)c(/C=N/c3ccnn3Cc3ccncc3)c3ccccc3c2=O)cc1 | 28% |
| C/C(=N\NC(=O)Cc1ccc(Cl)cc1)c1ccccn1 | 86.9% (active) |
| Cc1cc2[nH]ncc2cc1NC(=S)NC(=O)c1ccccc1 | 6.93% |
| CC(=O)N1CCCc2cc(S(=O)(=O)N3CCCC(C(=O)N4CCN(c5cccc(Cl)c5)CC4)C3)ccc21 (stereo unspecified) | 66.9% (active) |
| CCC1CCCCN1CCCNC(=O)Cn1nc(-c2ccccc2)ccc1=O (stereo unspecified) | 13.3% |
| CC1CC2=C(CC1/C=N/NC(N)=S)C(C)(C)CCC2 (stereo unspecified) | 49.3% (active) |
| CCN(CCO)C(=S)Nc1cc(C(=O)OC)ccc1C(=O)OC | 21.2% |
| CN(C)C(CNC(=O)Cc1ccc([N+](=O)[O-])cc1)c1ccccc1 (stereo unspecified) | 16.5% |
| O=C(Nc1nc2ccc([N+](=O)[O-])cc2s1)c1ccc(S(=O)(=O)N2CCCc3ccccc32)cc1 | 82.2% (active) |
| CCc1ccc(C2C(C#N)=C(N)N(N3CCOCC3)C3=C2C(=O)CC(C)(C)C3)s1 (stereo unspecified) | 7.97% |
| CCOc1cccc(/C=N/NC(=S)NCCN2CCOCC2)c1O | 24.5% |
| CSc1ncccc1C(=O)Nc1nc2ccc(F)cc2s1 | 79.4% (active) |
| C=CCOc1nc2c(c(=O)n(C)c(=O)n2C)n1Cc1ccc(Cl)cc1Cl | 50.9% (active) |
| CN(C)CCN(C(=O)C1CCCCC1)c1nc2cc3c(cc2s1)OCO3 | 14.1% |
